Screening data (PubChem BioAssay)
Mdm2-MdmX inh – inhibitors of human Mdm2-MdmX association, primary screen, cell-based, luminescence, split luciferase, SaOS-2, uHTS | SaOS-2 split-luciferase Mdm2/MdmX complementation | actives 3% (n = 330,000) | inhibition, % at 8 µM | Protein Mdm4 (Homo sapiens) + E3 ubiquitin-protein ligase Mdm2 (Homo sapiens), …;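 active means inhibition of at least 50% at 8 µM in the primary screen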
Target sequence (O15151 whole entry, looked up): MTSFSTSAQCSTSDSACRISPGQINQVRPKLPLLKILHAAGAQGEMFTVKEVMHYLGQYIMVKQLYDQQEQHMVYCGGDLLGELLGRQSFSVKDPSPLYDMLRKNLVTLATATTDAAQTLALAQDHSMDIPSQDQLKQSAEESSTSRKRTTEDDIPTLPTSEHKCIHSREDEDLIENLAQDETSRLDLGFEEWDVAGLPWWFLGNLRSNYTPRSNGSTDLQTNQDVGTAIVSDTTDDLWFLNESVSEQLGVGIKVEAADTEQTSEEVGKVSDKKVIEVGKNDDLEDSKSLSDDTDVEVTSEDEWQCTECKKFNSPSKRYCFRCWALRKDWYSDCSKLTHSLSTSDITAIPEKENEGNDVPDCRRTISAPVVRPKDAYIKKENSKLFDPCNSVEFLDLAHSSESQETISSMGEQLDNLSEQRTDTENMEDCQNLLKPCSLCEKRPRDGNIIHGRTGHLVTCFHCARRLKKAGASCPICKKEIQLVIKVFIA
Target sequence (Q00987 whole entry, looked up): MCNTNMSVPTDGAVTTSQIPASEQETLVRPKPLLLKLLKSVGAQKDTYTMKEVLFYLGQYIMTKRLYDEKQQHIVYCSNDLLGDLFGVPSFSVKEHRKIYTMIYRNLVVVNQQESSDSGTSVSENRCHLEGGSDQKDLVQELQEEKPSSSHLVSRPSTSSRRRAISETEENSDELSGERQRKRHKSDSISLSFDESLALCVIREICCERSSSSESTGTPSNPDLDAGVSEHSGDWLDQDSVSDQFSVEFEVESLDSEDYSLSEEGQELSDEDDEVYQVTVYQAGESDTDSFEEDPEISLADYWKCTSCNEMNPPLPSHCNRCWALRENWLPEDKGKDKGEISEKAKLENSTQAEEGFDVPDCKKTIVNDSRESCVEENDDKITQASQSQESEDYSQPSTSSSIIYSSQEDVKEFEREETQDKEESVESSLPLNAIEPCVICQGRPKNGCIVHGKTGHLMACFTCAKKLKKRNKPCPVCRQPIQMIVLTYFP
Beta apoptosis – inhibitors of cytokine-induced beta cell apoptosis, primary screen, luminescence. INS-1E cytokine-induced death, ATP luminescence, 48 h; percent of positive-control rescue, neutral wells zero. protection from apoptosis, % (no concentration beside the values). actives 0.8% (n = 300,000). AID 435005, 2010;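 active means Every replicate reaches about 75%, or at least half do and their mean reaches it too, limit read from the data; inconclusive means At least half of replicates reach the limit but their mean does not; inactive means Under half of replicates reach the limit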;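 further: higher means more ATP so stronger rescue from cytokine killing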
aSyn UTR inh – MLPCN primary screen, SNCA 5' untranslated region | alpha-synuclein 5'UTR reporter, inhibitor activity | inhibition, % (tested at 7.5 µM) | actives 0.82% (n = 300,000); in the data active means inhibition above about 60%; inconclusive means no clear call, values can overlap the other calls;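 further: H4 neuroglioblastoma cells stably carrying SNCA 5'UTR luciferase fusion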
CSC inhib – cancer stem cell viability inhibitors, primary screen, luminescence; cancer stem cell-like cells viability; actives 1.1% (n = 300,000); inhibition, % at 7.5 µM; in the data active means inhibition above about 75%; inconclusive means no clear call, values can overlap the other calls; tested in HMLE shEcad cells
Bfl-1 A1 inh – caspase 3/7 activation in MEF A1-2A-BIM cells, primary screen, A1 inhibitor project, cell-based, luminescence, HTS | Caspase-Glo 3/7 luminescence, 3 h; percent of clofoctol response, vehicle zero | actives 0.066% (n = 330,000) | caspase activation, % (no concentration beside the values);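 active means over half of replicate activation scores above 10%, or exactly half above 10 with the replicate mean above 10; inconclusive means replicate mean below 10 yet half the replicates above 10; inactive means over half of replicates below 10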
Mdm2-MdmX conf – Mdm2-MdmX complex disruptors, retested hits, confirmation, luminescence, single concentration; shares compounds with Mdm2-MdmX inh; Mdm2-MdmX binding, luminescent assay; inhibition, % at 8 µM; actives 55% (n = 10,000); AID 489028, 2010; in the data active means inhibition above about 40%
Full FLuc ctr – full-length luciferase signal inhibition, confirmation, counter-screen for Mdm2/MdmX interaction inhibitor project, cell-based, single concentration, SaOS-2; shares compounds with Mdm2-MdmX inh; SaOS-2 full-length luciferase counterscreen, luminescence; inhibition, % at 8 µM; actives 77% (n = 6,200); AID 504607, 2011;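 active means mean inhibition at 8 µM reaching about 37%, which flags the compound as non-specific, limit read from the data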;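 further: p53-null SaOS-2 cells with luciferase driven by a doxycycline-inducible promoter; compound on cells about two nights before reading with doxycycline added after day one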
Each line names hits and unclear results; the compound was inactive in the other large screens (follow-up assays come after a bar, where shown). Hits are enriched below; roughly 4.1% of the tested compounds scored in any of these assays.

COC(=O)c1sc(N)c(C(=O)OC)c1COC(=O)[C@@H](NS(=O)(=O)c1cccc(Cl)c1)C(C)C	Mdm2-MdmX inh 54 | Mdm2-MdmX conf inactive
Cc1cc(C)n2[nH]c(=O)c(N=Nc3ccc(S(N)(=O)=O)cc3)c2n1	none
COc1ccc(-c2nn(-c3ccccc3)cc2/C=N/N2C(=O)CSC2=S)cc1	Mdm2-MdmX inh 97, Beta apoptosis 106, CSC inhib 108 | Mdm2-MdmX conf inactive
CCC1Nc2ncnc(N3CCOCC3)c2N(Cc2ccc(Cl)cc2)C1=O (centres undefined)	none (no result: aSyn UTR inh, CSC inhib)
CCN(CC)c1ccc(-c2nn3c(-c4n[nH]c5c4CCC5)nnc3s2)cc1	Mdm2-MdmX inh 51, aSyn UTR inh 72 | Mdm2-MdmX conf 59 | Full FLuc ctr 102
CN1CCN(c2ccccc2NC(=O)c2ccc(N3CCCC3)c([N+](=O)[O-])c2)CC1	none (no result: Beta apoptosis, CSC inhib)
N#CC1=C(N)N2C(=C(C#N)C1c1cccc(Br)c1)Nc1ccccc12 (centres undefined)	Mdm2-MdmX inh 100, Beta apoptosis 100, aSyn UTR inh inconclusive | Mdm2-MdmX conf 44 | Full FLuc ctr 40
CCCN1CCN(C(=O)c2ccc(F)c(S(=O)(=O)N3CCOCC3)c2)CC1	none (no result: aSyn UTR inh)
COc1ccc(C(=O)Nc2nc3ccccc3s2)c(OC)c1	Mdm2-MdmX inh 100, aSyn UTR inh 79 | Mdm2-MdmX conf 99 | Full FLuc ctr 52
COc1ccc(Oc2nc(SC)nc3ccsc23)cc1	none
COc1ccc(C(=O)COC(=O)c2ccc3c(c2)OCO3)c(OC)c1	none (no result: aSyn UTR inh)
O=C1C=CC(O)(c2cc(=O)c3c(O)cc(O)cc3o2)C=C1	Mdm2-MdmX inh 99, Beta apoptosis 111 | Mdm2-MdmX conf 66 | Full FLuc ctr 48
COC(=O)C1=C(C)N(CC2CC2)C(=NCc2cccc(C(F)(F)F)c2)N[C@H]1c1ccccc1	Mdm2-MdmX inh 54 (no result: aSyn UTR inh) | Mdm2-MdmX conf inactive
Cc1ccc(CNC(=O)c2nnn(CC(=O)Nc3cc(C)cc(C)c3)c2N)cc1	none (no result: Beta apoptosis)
CCOC(=O)CSc1nc(C)cc(C)c1C#N	none
Cc1ccc(/C=C/C(=O)c2ccc([N+](=O)[O-])o2)cc1	Mdm2-MdmX inh 100, Beta apoptosis 109, Bfl-1 A1 inh 7.9 | Mdm2-MdmX conf 97 | Full FLuc ctr 58
CN(C)S(=O)(=O)c1cccc(C(=O)Nc2ccc(C(=O)Nc3cccc(S(N)(=O)=O)c3)cc2)c1	none (no result: aSyn UTR inh)
COc1cc(OC)c(C2=NOC(C(=O)NCc3cccs3)C2)cc1Cl (centres undefined)	Mdm2-MdmX inh 54 | Mdm2-MdmX conf 51 | Full FLuc ctr 59
CC1=C(C(=O)Nc2cccc(F)c2)C(c2ccsc2)C2=C(CC(C)(C)CC2=O)N1 (centres undefined)	Mdm2-MdmX inh 54 | Mdm2-MdmX conf 54 | Full FLuc ctr 55
C[C@@H]1CN([C@@H](C)CO)C(=O)c2cc(NC(=O)CCC(F)(F)F)ccc2O[C@H]1CN(C)Cc1ccc(Cl)c(Cl)c1	none (no result: aSyn UTR inh, CSC inhib)
CCOc1ccc(CCNC(=O)COC(=O)c2ccc3c(c2)OCCO3)cc1OCC	none
COc1cc([N+](=O)[O-])cc(/C=N/NC(=O)c2ccc(NC(=O)c3ccc(C)cc3)cc2)c1O	Mdm2-MdmX inh 88 (no result: Beta apoptosis, CSC inhib, Bfl-1 A1 inh) | Mdm2-MdmX conf 94 | Full FLuc ctr inactive
O=C(CNc1cccc2ccccc12)N/N=C/c1ccc([N+](=O)[O-])o1	Mdm2-MdmX inh 50.6, Beta apoptosis 117.6 | Mdm2-MdmX conf inactive
NC(=S)N=Nc1c(O)n(Cc2ccc(F)cc2)c2ccccc12	none
O=C(CSc1ccccc1)N1CCCC(N2CCN(c3cccc(Cl)c3)CC2)C1 (centres undefined)	none
C(=C\n1nnc2ccccc21)/c1ccc[nH]1	none
COc1ccccc1CNC(=O)CCCOc1cc(=O)n(C)c2ccccc12	Mdm2-MdmX inh 59 | Mdm2-MdmX conf inactive
CC[C@]12c3[nH]c4cc(-c5ccco5)ccc4c3CCN1C(=O)[C@@H](CC(=O)NCCc1ccccn1)C[C@@H]2C(=O)N1CCN(C(=O)C2CC2)CC1	none (no result: Beta apoptosis, aSyn UTR inh, CSC inhib, Bfl-1 A1 inh)
COc1ccc(C2c3c(ncn(CCN4CCOCC4)c3=N)Oc3ccc4ccccc4c32)cc1 (centres undefined)	Mdm2-MdmX inh 71 | Mdm2-MdmX conf 55 | Full FLuc ctr 65
C=CC[C@@H](CC(=O)OC(C)(C)C)C(=O)OC[C@H]1CCCN1C(=O)[C@@H](CC=C)CC(=O)N(CCO)Cc1ccccc1	none (no result: aSyn UTR inh)
Cc1ccc(C(NC(=O)C2CCCCC2)c2c(O)ccc3ccccc23)cc1 (centres undefined)	Mdm2-MdmX inh 80.3 | Mdm2-MdmX conf 60.9 | Full FLuc ctr 49.2
NS(=O)(=O)c1ccc(N=Nc2c(-c3ccccc3)[nH]n(-c3nc(-c4ccccc4)cs3)c2=O)cc1	Mdm2-MdmX inh 81 | Mdm2-MdmX conf inactive
CC(=O)c1ccc(N2CCN(C(=O)c3noc4c3CSc3ccccc3-4)CC2)cc1	Mdm2-MdmX inh 51 | Mdm2-MdmX conf inactive
O=[N+]([O-])c1ccc(Sc2cccc3cccnc23)c2cccnc12	Mdm2-MdmX inh 65.4 | Mdm2-MdmX conf 56.4 | Full FLuc ctr 50.0
Cc1nc2sc3c(NCc4ccco4)ncnc3c2c2c1COC(C)(C)C2	Mdm2-MdmX inh 63, CSC inhib 85 | Mdm2-MdmX conf 46 | Full FLuc ctr 37
O=C(CN1CCN(C(=O)C2CCCO2)CC1)Nc1ccc(Cl)cc1 (centres undefined)	none
Cc1ccc(NC(=O)/C(=C/c2cccc([N+](=O)[O-])c2)NC(=O)C2CCCCC2)c(C)c1	Mdm2-MdmX inh 88 | Mdm2-MdmX conf inactive
COc1ccc2sc(-c3ccc(SC)cc3)c(/C=C/c3ccc(OC)c(OC)c3)c2c1	none (no result: aSyn UTR inh)
CCCCCc1ccc(OCCCC[n+]2cccc(C)c2)c(CCCCC)c1	Mdm2-MdmX inh 83, Beta apoptosis 111, CSC inhib 109 | Mdm2-MdmX conf 90 | Full FLuc ctr 60
CCN1C(=NCC(C)C)N[C@@H](c2cccc(C(F)(F)F)c2)C(C(=O)OC)=C1C	Mdm2-MdmX inh 57 | Mdm2-MdmX conf inactive | Full FLuc ctr 60
O=C(c1ccco1)N1CCN(C(=O)c2cnn3c2NC(c2cccs2)CC3C(F)(F)F)CC1 (centres undefined)	none
CC(C)c1ccc(NC(=S)Nc2ccc(OC(F)(F)F)cc2)cc1	none (no result: CSC inhib)
